Rows were chosen to be rich in hits. Some 3.5% of all compounds tested hit in one or more screens of this group.
MITF inh – inhibitors of human MITF; inhibition, % at 2.6 µM; O75030; AlphaScreen MITF homodimerization, bead proximity signal; hit rate 0.91% among 650,000; in the data active = inhibition above about 50%;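 note: 0% = vehicle wells with protein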
GPR151 ag – activators of human GPR151 | AID 1508602 | activation, % at 11.2 µM | PathHunter beta-arrestin GPR151 cells, luminescence | hit rate 1% among 650,000 | Q8TDV0; in the data active = activation above about 4.9%;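 note: 0% = median of compound wells and 100% = cells with positive control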
TEAD-YAP inh – TEAD-YAP interaction inhibition | HEK-TIYL cells, TEAD-Gal4/YAP UAS-luciferase luminescence | inhibition, % at 9.12 µM | hit rate 1.4% among 640,000; in the data active = inhibition above about 32%;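 note: 0% = median of test compound wells and 100% = reference inhibitor wells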
FBW7 act – activators of human E3 ligase FBW7; AlphaScreen FBW7–phospho-cyclin E peptide binding, activator screen; normalized activity (activation), % at 26.1 µM; hit rate 0.13% among 650,000; AID 1259310; in the data active = normalized activity above about 1.9%;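 note: purified mutant Fbw7 with reduced substrate affinity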
* marks the source's active call; other numbers are inactive results.

Results for COc1ccccc1CNc1ncnc2sc(C)cc12 ?
MITF inh: 0; GPR151 ag: -1; TEAD-YAP inh: 32*; FBW7 act: 0

How did N#Cc1ccc(C(=O)Nc2cccc([N+](=O)[O-])c2)c(F)c1 do in these assays?
MITF inh: 11; GPR151 ag: 1; TEAD-YAP inh: 0; FBW7 act: 0

Results for O=C(O)c1cccnc1Nc1ccc([N+](=O)[O-])cc1 ?
MITF inh: 21; GPR151 ag: -6; TEAD-YAP inh: 36*; FBW7 act: 0

Results for COc1ccc(C2=Nn3c(nnc3-c3cccc(F)c3)SC2)cc1 ?
MITF inh: 8; GPR151 ag: -1; TEAD-YAP inh: 64*; FBW7 act: 1

Results for Nc1cccc(-c2cccc(C(=O)Nc3ccc(N4CCOCC4)cc3)n2)c1 ?
MITF inh: -12; GPR151 ag: 1; TEAD-YAP inh: -12; FBW7 act: 0

What do the screens show for `O=[N+]([O-])c1ccccc1NC(=S)N/N=C/c1ccc(O)c(O)c1O`?
MITF inh: 57*; GPR151 ag: 1; TEAD-YAP inh: 49*; FBW7 act: -1

Results for Cc1cc(NC(=O)CSc2nc3ccccc3c(=O)n2CCCC(=O)NCCc2ccccc2)n[nH]1 ?
MITF inh: -4; GPR151 ag: 0; TEAD-YAP inh: 19; FBW7 act: 0

Results for Nc1cc(Br)c2c(c1)OCCO2 ?
MITF inh: 18; GPR151 ag: -1; TEAD-YAP inh: 66*; FBW7 act: 0

Results for COC(=O)c1ccc(N2N=C(C)/C(=C/c3ccc(OCc4ccc(Cl)cc4)c(OC)c3)C2=O)cc1 ?
MITF inh: 24; GPR151 ag: 3; TEAD-YAP inh: -70; FBW7 act: 2.0*

How did CCOC(=O)c1c(C)oc2cc(Br)c(OCc3ccc(C(F)(F)F)cc3)cc12 do in these assays?
MITF inh: -10; GPR151 ag: 0; TEAD-YAP inh: -4; FBW7 act: 0

What do the screens show for `COc1ccc(I)cc1S(=O)(=O)N1CCN(Cc2ccccc2)CC1`?
MITF inh: 3; GPR151 ag: 1; TEAD-YAP inh: 4; FBW7 act: 0

How did CC1CC(C)(C)NC(=S)N1CCC(=O)N1CC=C(c2ccccc2)CC1 (centres undefined) do in these assays?
MITF inh: -14; GPR151 ag: 0; TEAD-YAP inh: 3; FBW7 act: 0

Results for COCCCn1c(=N)c(C(=O)NCc2ccco2)cc2c(=O)n3cc(C)ccc3nc21 ?
MITF inh: 33; GPR151 ag: -1; TEAD-YAP inh: 0; FBW7 act: 0

Results for O=C1C(=O)N(CCN2CCOCC2)C(c2cccs2)/C1=C(/O)c1ccc(F)cc1 (centres undefined) ?
MITF inh: 5; GPR151 ag: -1; TEAD-YAP inh: -5; FBW7 act: 0

What do the screens show for `CCN(CCCNC(=O)Cc1c(C(=O)O)[nH]c2ccccc12)c1cccc(C)c1`?
MITF inh: 16; GPR151 ag: -1; TEAD-YAP inh: 2; FBW7 act: 0

Results for Cc1cc(C)c(C(=O)/C=C/c2ccncc2)c(=O)[nH]1 ?
MITF inh: -13; GPR151 ag: 0; TEAD-YAP inh: 32; FBW7 act: 0

Results for OC(CNCC(O)c1ccccc1)c1ccccc1 (centres undefined) ?
MITF inh: 17; GPR151 ag: -1; TEAD-YAP inh: 8; FBW7 act: 0

How did CCN(CC(=O)Nc1ccc(F)cc1Cl)CC(=O)NC(C)C do in these assays?
MITF inh: 5; GPR151 ag: -1; TEAD-YAP inh: 0; FBW7 act: 0

Results for COc1ccc(-c2nc3ncnc(NCc4cccc(C(F)(F)F)c4)c3[nH]2)cn1 ?
MITF inh: 13; GPR151 ag: 0; TEAD-YAP inh: 54*; FBW7 act: 0

What do the screens show for `NC(=O)c1ccccc1Nc1ncnc2c1nc1n2CCCCC1`?
MITF inh: -11; GPR151 ag: 1; TEAD-YAP inh: 48*; FBW7 act: 0

What do the screens show for `Cc1ccc(-c2nnc(Cn3c(C)nc4ccccc43)o2)cc1`?
MITF inh: -16; GPR151 ag: -1; TEAD-YAP inh: 58*; FBW7 act: 0

Results for CCC(C)c1ccc(OCCCNCCO)cc1 (centres undefined) ?
MITF inh: 22; GPR151 ag: -2; TEAD-YAP inh: 40*; FBW7 act: 0

What do the screens show for `Cc1nc2c(cnn2-c2ccccc2)c(=O)n1-c1cccc2ccccc12`?
MITF inh: 7; GPR151 ag: 0; TEAD-YAP inh: 37*; FBW7 act: 0

Results for O=C(N(c1cccc(C(F)(F)F)c1)C1C=CS(=O)(=O)C1)C(Cl)(Cl)Cl (centres undefined) ?
MITF inh: -3; GPR151 ag: -1; TEAD-YAP inh: 53*; FBW7 act: 0

How did CNC(=S)N1CCC(C(=O)NC(c2ccccc2)c2ccccn2)CC1 (centres undefined) do in these assays?
MITF inh: 20; GPR151 ag: -1; TEAD-YAP inh: 20; FBW7 act: 0

Results for N#Cc1c(-n2ncnc2-c2cccs2)sc2c1CCCCC2 ?
MITF inh: 22; GPR151 ag: 1; TEAD-YAP inh: 64*; FBW7 act: 0

What do the screens show for `O=S(=O)(c1ccc(Cl)cc1)N1CCN(Cc2cccnc2)CC1`?
MITF inh: 4; GPR151 ag: -1; TEAD-YAP inh: -2; FBW7 act: 0

How did CCCN(CCO)Cc1ccc(Cl)cc1Cl do in these assays?
MITF inh: -2; GPR151 ag: 1; TEAD-YAP inh: 6; FBW7 act: 0

How did COc1ccc(CC(=O)NCc2ccsc2)cc1 do in these assays?
MITF inh: 6; GPR151 ag: 2; TEAD-YAP inh: 35*; FBW7 act: 0

What do the screens show for `O=C(O)c1cc(-c2ccc(/C=C3\Sc4ccccc4C3=O)o2)ccc1Cl`?
MITF inh: 19; GPR151 ag: 0; TEAD-YAP inh: -2; FBW7 act: 0

Results for CCOC(=O)c1cnn(-c2nc3ccccc3s2)c1N ?
MITF inh: -6; GPR151 ag: -1; TEAD-YAP inh: 13; FBW7 act: 0

Results for O=C1CCCN1CCCNc1nc(Nc2ccc3ncccc3c2)nc2c1ncn2-c1ccccc1 ?
MITF inh: -9; GPR151 ag: -2; TEAD-YAP inh: 72*; FBW7 act: 0

What do the screens show for `Cc1ccc2c(c1)C(=O)C(=O)N2CCCl`?
MITF inh: 0; GPR151 ag: 1; TEAD-YAP inh: 60*; FBW7 act: 0

How did CC1=CC(C)(C)N(C(=O)Nc2ccc(Cl)cc2)c2cc(C)ccc21 do in these assays?
MITF inh: 3; GPR151 ag: 0; TEAD-YAP inh: 0; FBW7 act: 0
